This is an account of results in paper PMC7862700, “An all-to-all approach to the identification of sequence-specific readers for epigenetic DNA modifications on cytosine”.

Assay in all cases: DAPPL (digital affinity profiling via proximity ligation, sequencing); 10 mM Tris-HCl pH 7.5, 50 mM NaCl, 1 mM DTT, 4% glycerol, room temperature, 30 min; GST-TFs on glutathione beads, 16-mer random dsDNA library, 0.1% formaldehyde crosslink after washing; high values mean tight binding
For one test, the target named is T1, FEV (Homo sapiens, UniProt Q99581 1-238).
T1 sequence: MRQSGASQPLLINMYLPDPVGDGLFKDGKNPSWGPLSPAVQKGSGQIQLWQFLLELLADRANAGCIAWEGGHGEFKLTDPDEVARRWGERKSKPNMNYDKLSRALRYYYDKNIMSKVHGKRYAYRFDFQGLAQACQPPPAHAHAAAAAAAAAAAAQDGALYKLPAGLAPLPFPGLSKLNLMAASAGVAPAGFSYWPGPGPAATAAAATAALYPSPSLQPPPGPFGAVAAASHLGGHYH
Particulars: protein: recombinant; tags: N-terminal GST; dsDNA, one strand shown. In short, it runs like this: (§1)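 Human transcription factors fused to GST were expressed in yeast, captured on glutathione beads, given DNA barcodes and pooled with a GST-only negative control. Pools were incubated with 200 nmole of a 16-mer random double-stranded DNA library in Tris/NaCl/DTT/glycerol buffer at room temperature for 30 min. They were then washed, crosslinked with 0.1% formaldehyde, proximity-ligated (BsaI/T4 ligase, 1 h, 37 °C), PCR-amplified and sequenced on an Illumina NextSeq500. Binding signal is each 6-mer's read frequency for a factor divided by its frequency for the GST control.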

The target in another test is ETV5 (Homo sapiens, UniProt P41161 1-510). As to conditions: protein: recombinant; tags: N-terminal GST; dsDNA, one strand shown. The essentials: as §1
ETV5, sequence (P41161 whole entry): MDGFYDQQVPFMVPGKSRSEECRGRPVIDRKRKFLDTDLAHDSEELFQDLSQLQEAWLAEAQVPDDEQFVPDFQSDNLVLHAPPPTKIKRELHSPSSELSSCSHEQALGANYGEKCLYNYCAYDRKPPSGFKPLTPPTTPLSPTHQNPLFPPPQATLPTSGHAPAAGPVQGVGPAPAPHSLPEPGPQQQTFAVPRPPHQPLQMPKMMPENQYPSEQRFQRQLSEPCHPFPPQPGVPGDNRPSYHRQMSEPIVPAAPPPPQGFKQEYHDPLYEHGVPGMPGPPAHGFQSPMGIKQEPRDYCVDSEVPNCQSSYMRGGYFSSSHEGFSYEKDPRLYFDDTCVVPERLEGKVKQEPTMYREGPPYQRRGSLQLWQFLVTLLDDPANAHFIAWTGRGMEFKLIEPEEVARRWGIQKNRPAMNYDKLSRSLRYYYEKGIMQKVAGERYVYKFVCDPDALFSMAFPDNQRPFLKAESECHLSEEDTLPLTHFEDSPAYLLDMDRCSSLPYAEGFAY
The target of another test is HSF1 (Homo sapiens, UniProt Q00613 1-529). As to conditions: protein: recombinant; tags: N-terminal GST; chain copies: 3; dsDNA, one strand shown. In short, it runs like this: as §1
HSF1, sequence (Q00613 whole entry): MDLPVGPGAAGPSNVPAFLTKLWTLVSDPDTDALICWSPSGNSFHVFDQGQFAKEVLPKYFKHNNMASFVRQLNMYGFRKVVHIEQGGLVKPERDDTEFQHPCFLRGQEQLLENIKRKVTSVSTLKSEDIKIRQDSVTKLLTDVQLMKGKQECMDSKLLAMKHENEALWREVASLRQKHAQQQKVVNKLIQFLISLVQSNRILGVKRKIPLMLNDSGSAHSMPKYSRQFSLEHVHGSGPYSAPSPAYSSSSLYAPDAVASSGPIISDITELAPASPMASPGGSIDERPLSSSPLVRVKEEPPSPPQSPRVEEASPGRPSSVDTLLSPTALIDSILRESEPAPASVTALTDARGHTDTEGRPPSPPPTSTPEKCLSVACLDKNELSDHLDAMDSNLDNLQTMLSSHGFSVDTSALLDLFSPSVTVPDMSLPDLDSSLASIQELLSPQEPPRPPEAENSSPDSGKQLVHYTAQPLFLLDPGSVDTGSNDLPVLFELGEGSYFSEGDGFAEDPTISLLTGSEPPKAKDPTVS
The next test concerns the target T2, SPIC (Homo sapiens, UniProt Q8N5J4 1-248).
T2 sequence: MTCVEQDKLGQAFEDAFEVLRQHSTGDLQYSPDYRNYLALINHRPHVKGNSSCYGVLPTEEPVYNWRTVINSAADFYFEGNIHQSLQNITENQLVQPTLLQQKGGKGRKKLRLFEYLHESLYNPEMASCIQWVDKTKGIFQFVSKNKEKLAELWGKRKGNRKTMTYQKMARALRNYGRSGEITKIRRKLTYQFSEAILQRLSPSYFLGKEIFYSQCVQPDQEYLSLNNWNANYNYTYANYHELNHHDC
Particulars: protein: recombinant; tags: N-terminal GST; dsDNA, one strand shown. In short, it runs like this: as §1

The target of the next test is ELF4 (Homo sapiens, UniProt Q99607 1-663). Particulars: protein: recombinant; tags: N-terminal GST; dsDNA, one strand shown. In short, it runs like this:
as §1

A further test has as its target T3, ELK4 (Homo sapiens, UniProt P28324-2 1-405).
T3 sequence: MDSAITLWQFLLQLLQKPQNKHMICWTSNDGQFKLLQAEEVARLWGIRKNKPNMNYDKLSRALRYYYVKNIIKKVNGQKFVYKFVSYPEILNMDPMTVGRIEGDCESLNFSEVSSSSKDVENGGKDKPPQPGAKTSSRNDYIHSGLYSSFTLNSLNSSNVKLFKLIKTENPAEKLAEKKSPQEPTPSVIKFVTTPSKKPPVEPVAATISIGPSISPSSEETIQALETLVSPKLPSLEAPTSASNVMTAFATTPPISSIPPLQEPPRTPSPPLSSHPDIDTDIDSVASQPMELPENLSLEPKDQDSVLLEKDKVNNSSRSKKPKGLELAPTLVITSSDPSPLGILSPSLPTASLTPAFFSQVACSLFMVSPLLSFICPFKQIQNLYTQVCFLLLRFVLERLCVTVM
Particulars: protein: recombinant; tags: N-terminal GST; dsDNA, one strand shown. The essentials: as §1

Another test addresses T4, ETV2 (Homo sapiens, UniProt O00321 1-342).
T4 sequence: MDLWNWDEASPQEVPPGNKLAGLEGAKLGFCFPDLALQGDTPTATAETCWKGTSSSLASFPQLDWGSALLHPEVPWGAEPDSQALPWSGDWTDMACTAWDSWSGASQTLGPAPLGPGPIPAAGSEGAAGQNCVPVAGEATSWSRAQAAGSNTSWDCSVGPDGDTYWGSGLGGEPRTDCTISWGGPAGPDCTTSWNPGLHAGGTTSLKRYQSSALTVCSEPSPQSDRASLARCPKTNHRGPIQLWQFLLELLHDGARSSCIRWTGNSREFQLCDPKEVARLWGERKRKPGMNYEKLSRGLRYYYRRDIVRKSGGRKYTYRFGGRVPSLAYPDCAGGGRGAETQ
As to conditions: protein: recombinant; tags: N-terminal GST; dsDNA, one strand shown. In short, it runs like this:
as §1

The target in a further test is T5, ELF3 (Homo sapiens, UniProt P78545 1-371).
T5 sequence: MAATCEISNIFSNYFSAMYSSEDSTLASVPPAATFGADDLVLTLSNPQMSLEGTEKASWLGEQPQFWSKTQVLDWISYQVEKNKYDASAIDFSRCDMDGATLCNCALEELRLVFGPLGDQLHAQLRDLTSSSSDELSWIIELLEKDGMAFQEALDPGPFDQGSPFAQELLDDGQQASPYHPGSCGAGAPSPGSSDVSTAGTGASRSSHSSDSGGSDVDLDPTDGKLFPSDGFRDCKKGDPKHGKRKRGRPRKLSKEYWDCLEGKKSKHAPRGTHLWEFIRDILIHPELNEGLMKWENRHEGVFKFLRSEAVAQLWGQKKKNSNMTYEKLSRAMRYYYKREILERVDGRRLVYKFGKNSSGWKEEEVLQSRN
As to conditions: protein: recombinant; tags: N-terminal GST; dsDNA, one strand shown. In short, it runs like this:
as §1

A further test addresses CRX (Homo sapiens, UniProt O43186 1-299). As to conditions: protein: recombinant; tags: N-terminal GST; dsDNA, one strand shown. The essentials:
as §1

The next test deals with ETV1 (Homo sapiens, UniProt P50549 1-477). As to conditions: protein: recombinant; tags: N-terminal GST; dsDNA, one strand shown. The essentials:
as §1

In a further test the target is T6, ERF (Homo sapiens, UniProt P50548 1-548).
T6 sequence: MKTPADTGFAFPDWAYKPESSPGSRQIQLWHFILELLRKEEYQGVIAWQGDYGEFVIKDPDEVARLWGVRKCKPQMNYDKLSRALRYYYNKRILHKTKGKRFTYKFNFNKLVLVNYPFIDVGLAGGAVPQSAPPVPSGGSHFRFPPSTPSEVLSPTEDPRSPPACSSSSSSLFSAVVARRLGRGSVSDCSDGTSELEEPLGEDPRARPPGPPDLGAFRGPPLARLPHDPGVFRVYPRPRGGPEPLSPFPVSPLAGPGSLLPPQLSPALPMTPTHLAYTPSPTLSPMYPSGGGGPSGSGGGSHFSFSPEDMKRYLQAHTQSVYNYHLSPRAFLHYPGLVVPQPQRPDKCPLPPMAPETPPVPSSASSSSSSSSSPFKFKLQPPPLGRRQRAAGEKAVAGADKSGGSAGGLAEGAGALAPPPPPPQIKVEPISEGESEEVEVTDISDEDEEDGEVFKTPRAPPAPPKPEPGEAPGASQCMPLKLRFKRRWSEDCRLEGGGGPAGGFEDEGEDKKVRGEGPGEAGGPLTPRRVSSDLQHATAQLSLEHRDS
As to conditions: protein: recombinant; tags: N-terminal GST; dsDNA, one strand shown. In short, it runs like this: as §1

For the next test, the target named is T7, ETV3L (Homo sapiens, UniProt Q6ZN32 1-361).
T7 sequence: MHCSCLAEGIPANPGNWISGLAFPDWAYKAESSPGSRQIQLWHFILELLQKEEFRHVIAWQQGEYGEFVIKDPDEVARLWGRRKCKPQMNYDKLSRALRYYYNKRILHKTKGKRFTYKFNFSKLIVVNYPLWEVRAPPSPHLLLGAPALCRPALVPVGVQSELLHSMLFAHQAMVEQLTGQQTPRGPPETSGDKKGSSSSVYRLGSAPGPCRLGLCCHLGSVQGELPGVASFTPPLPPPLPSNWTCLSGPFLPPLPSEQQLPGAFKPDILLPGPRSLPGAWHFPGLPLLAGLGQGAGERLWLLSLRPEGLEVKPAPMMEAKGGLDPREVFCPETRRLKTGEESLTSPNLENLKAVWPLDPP
As to conditions: protein: recombinant; tags: N-terminal GST; dsDNA, one strand shown. In short, it runs like this:
as §1

A further test concerns the target T8, ETS2 (Homo sapiens, UniProt P15036 1-469).
T8 sequence: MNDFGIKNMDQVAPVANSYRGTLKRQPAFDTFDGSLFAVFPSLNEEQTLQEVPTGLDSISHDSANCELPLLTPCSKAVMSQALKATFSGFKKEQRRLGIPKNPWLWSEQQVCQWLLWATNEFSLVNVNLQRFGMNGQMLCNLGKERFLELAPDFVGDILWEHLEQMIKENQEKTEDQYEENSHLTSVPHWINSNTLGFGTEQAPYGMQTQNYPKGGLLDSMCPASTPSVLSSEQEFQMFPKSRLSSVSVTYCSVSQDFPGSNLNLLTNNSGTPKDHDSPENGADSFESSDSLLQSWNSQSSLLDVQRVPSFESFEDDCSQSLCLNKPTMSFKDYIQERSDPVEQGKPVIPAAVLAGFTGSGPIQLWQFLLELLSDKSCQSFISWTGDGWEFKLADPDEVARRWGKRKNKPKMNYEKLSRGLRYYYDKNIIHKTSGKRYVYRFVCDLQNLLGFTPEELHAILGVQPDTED
Particulars: protein: recombinant; tags: N-terminal GST; dsDNA, one strand shown. The essentials:
as §1

A further test has as its target T9, SPDEF (Homo sapiens, UniProt O95238 1-335).
T9 sequence: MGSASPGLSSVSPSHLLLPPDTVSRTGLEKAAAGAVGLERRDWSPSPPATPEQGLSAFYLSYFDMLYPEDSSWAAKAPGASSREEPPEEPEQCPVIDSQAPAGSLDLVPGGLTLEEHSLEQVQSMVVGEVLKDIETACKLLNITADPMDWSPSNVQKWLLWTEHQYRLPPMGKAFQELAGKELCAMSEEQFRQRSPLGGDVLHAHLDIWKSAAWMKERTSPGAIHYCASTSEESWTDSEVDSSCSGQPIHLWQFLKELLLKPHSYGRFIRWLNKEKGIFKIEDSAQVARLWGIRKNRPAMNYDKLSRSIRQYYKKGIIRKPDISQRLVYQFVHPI
As to conditions: protein: recombinant; tags: N-terminal GST; dsDNA, one strand shown. In short, it runs like this:
as §1

A further test has as its target T10, ETV7 (Homo sapiens, UniProt Q9Y603 1-341).
T10 sequence: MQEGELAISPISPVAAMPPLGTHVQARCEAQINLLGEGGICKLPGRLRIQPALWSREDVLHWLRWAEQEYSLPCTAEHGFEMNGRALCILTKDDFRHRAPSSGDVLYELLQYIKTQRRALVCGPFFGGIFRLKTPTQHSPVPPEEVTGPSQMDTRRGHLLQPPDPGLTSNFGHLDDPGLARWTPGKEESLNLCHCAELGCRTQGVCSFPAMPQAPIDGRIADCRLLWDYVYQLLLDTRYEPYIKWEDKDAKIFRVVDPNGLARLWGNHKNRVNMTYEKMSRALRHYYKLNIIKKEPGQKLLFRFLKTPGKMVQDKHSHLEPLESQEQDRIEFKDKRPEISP
Particulars: protein: recombinant; tags: N-terminal GST; dsDNA, one strand shown. In short, it runs like this: as §1

The next test has as its target T11, ELF5 (Homo sapiens, UniProt Q9UKW6-2 1-255).
T11 sequence: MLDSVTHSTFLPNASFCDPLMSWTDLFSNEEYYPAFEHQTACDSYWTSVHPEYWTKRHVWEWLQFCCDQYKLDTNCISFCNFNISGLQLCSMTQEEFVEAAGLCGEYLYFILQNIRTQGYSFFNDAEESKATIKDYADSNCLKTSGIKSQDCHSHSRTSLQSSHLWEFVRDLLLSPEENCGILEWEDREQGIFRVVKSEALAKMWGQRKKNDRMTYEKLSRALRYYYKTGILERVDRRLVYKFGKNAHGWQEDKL
Particulars: protein: recombinant; tags: N-terminal GST; dsDNA, one strand shown. The essentials: as §1

Another test addresses T12, ETV3 (Homo sapiens, UniProt P41162-2 1-143).
T12 sequence: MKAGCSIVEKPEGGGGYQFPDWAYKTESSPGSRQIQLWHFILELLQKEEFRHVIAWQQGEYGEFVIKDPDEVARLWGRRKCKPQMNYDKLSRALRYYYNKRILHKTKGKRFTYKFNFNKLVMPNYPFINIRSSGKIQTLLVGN
Particulars: protein: recombinant; tags: N-terminal GST; dsDNA, one strand shown. The essentials: as §1

Another test has as its target ETV6 (Homo sapiens, UniProt P41212 1-452). As to conditions: protein: recombinant; tags: N-terminal GST; dsDNA, one strand shown. The essentials:
as §1

CRX, sequence (O43186 whole entry): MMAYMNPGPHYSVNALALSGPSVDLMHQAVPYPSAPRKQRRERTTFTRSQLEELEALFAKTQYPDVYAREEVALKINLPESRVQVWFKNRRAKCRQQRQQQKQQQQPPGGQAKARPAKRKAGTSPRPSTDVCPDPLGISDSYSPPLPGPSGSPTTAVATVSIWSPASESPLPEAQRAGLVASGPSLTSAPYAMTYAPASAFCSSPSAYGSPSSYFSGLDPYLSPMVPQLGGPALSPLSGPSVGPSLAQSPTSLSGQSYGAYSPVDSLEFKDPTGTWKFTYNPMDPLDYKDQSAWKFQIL
ETV1, sequence (P50549 whole entry): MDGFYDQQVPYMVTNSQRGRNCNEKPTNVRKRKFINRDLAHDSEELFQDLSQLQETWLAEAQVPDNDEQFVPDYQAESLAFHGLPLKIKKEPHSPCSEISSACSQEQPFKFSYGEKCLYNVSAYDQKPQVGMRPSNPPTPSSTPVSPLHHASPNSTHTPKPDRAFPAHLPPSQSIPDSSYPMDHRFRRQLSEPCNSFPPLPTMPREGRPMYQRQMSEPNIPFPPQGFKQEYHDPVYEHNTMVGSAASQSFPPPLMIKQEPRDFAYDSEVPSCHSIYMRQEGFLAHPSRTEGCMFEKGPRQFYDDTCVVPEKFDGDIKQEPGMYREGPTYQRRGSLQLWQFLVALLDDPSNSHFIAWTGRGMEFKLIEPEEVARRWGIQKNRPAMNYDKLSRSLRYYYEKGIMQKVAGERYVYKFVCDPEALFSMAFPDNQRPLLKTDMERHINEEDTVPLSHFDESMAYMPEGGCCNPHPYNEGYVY
ETV6, sequence (P41212 whole entry): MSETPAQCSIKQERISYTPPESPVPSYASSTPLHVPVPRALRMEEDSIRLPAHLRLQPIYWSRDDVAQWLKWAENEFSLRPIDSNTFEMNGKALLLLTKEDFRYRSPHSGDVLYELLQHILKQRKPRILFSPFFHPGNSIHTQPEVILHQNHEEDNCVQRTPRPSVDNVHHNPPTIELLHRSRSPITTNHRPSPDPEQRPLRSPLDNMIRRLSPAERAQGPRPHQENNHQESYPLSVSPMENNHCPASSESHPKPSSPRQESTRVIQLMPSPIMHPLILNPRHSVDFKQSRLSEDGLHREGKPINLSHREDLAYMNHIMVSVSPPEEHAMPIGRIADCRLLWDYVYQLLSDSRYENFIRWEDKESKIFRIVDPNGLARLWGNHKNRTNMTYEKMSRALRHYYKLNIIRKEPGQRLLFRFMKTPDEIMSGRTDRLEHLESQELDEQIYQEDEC
ELF4, sequence (Q99607 whole entry): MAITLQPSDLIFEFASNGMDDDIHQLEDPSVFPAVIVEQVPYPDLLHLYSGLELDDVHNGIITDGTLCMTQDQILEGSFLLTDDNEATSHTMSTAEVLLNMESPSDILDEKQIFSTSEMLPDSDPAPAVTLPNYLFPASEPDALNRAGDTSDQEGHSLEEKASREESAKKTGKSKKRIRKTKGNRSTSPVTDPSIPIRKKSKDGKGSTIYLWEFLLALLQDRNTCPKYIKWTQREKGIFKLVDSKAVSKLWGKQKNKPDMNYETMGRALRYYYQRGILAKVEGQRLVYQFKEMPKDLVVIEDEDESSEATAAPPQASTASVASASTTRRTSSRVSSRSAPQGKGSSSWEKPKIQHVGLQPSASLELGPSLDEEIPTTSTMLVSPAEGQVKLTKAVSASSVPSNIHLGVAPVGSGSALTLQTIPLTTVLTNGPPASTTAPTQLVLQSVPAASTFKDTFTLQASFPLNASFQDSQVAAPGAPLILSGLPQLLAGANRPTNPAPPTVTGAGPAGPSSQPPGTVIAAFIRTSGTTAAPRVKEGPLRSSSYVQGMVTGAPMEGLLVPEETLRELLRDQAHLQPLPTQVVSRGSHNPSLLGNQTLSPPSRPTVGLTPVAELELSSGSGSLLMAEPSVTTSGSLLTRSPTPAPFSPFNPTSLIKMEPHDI

Take ATTCTA: the binding signal with FEV is 1.14 fold enrichment (6-mer frequency, TF over GST control); in the test with ETV5, 1.16 fold enrichment (6-mer frequency, TF over GST control); with HSF1, 3.09 fold enrichment (6-mer frequency, TF over GST control); with SPIC, 1.26 fold enrichment (6-mer frequency, TF over GST control); with ELF4 it was 1.2 fold enrichment (6-mer frequency, TF over GST control); with ELK4, 1.32 fold enrichment (6-mer frequency, TF over GST control). In addition, the binding signal in the test with ETV2 was 1.26 fold enrichment (6-mer frequency, TF over GST control); with ELF3, 1.24 fold enrichment (6-mer frequency, TF over GST control); in the test with CRX it was 1.84 fold enrichment (6-mer frequency, TF over GST control); with ETV1 it was 1.2 fold enrichment (6-mer frequency, TF over GST control); in the test with ERF, 1.32 fold enrichment (6-mer frequency, TF over GST control); with ETV3L it was 1.22 fold enrichment (6-mer frequency, TF over GST control). Further, the binding signal with ETS2 was 1.3 fold enrichment (6-mer frequency, TF over GST control); with SPDEF, 1.23 fold enrichment (6-mer frequency, TF over GST control); with ETV7, 1.28 fold enrichment (6-mer frequency, TF over GST control); with ELF5 it was 1.15 fold enrichment (6-mer frequency, TF over GST control); with ETV3, 1.2 fold enrichment (6-mer frequency, TF over GST control); with ETV6 it was 1.15 fold enrichment (6-mer frequency, TF over GST control).
